Results taken from PubChem BioAssay.
Active and inactive are the calls of the source.

Legend:
[1] = test system: Plasmodium falciparum Sir2 (PF13_0152, Sir2A); assay: Plasmodium falciparum Sir2A binding compounds – biochemical, small-molecule microarray, 635 nm fluorescence, primary screen (AID 1098); conditions: fluorescence 635 nm, higher = more signal;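 also: score merges spot fluorescence intensity with its signal-to-noise ratio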
[2] = probe aDKK1 binding to arrayed compounds – biochemical, biotinylated probe, 635/667 nm fluorescence, primary screen (AID 1099); conditions: small-molecule microarray, higher = more signal;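 also: score merges 667nm spot fluorescence with signal to noise across triplicate slides; reference of the scale not given here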
[3] = probe aCHRDL2 binding to arrayed compounds – biochemical, biotinylated probe, 635/667 nm fluorescence, primary screen (AID 1100); conditions: small-molecule microarray, higher = more signal
[4] = change in splice reporter luminescence, either direction, cell-based, HEK293, spliceosome inhibition project, primary screen (AID 1101); conditions: HEK293 splicing luciferase reporter, 24 h, higher = more signal, called active from +8 up or from −8 down;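 also: HEK293 cells carrying a splicing-competent luciferase reporter gene; test concentration not given here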
[5] = target: Fibroblast growth factor 10 (Homo sapiens) (UniProt O15520); assay: compounds binding fibroblast growth factor 10 – biochemical, small-molecule microarray, 635 nm fluorescence, primary screen (AID 1102); conditions: FGF10 binding, fluorescence 635 nm, higher = more signal
Sequence of Fibroblast growth factor 10 (Homo sapiens) (O15520 whole entry, looked up): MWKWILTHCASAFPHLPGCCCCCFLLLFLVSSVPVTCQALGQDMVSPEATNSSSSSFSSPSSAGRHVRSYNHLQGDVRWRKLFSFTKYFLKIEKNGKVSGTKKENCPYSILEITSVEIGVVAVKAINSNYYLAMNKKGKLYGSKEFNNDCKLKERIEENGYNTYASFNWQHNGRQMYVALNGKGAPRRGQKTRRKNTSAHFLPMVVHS

[6] = test system: glycogen synthase kinase-3 (GSK3A per assay name; protocol says GSK3B); assay: compounds binding glycogen synthase kinase-3 – biochemical, small-molecule microarray, 635 nm fluorescence, GSK3A, primary screen (AID 1103); conditions: fluorescence 635 nm, higher = more signal; also: the record names both GSK3A and GSK3B
[7] = target: Epidermal growth factor receptor (Homo sapiens) (UniProt P00533); assay: compounds binding epidermal growth factor receptor – biochemical, small-molecule microarray, 635 nm fluorescence, primary screen (AID 1104); conditions: EGFR binding, higher = more signal;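 also: score merges 667 nm emission intensity with spot signal to noise over triplicate slides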
Sequence of Epidermal growth factor receptor (Homo sapiens) (P00533 whole entry, looked up): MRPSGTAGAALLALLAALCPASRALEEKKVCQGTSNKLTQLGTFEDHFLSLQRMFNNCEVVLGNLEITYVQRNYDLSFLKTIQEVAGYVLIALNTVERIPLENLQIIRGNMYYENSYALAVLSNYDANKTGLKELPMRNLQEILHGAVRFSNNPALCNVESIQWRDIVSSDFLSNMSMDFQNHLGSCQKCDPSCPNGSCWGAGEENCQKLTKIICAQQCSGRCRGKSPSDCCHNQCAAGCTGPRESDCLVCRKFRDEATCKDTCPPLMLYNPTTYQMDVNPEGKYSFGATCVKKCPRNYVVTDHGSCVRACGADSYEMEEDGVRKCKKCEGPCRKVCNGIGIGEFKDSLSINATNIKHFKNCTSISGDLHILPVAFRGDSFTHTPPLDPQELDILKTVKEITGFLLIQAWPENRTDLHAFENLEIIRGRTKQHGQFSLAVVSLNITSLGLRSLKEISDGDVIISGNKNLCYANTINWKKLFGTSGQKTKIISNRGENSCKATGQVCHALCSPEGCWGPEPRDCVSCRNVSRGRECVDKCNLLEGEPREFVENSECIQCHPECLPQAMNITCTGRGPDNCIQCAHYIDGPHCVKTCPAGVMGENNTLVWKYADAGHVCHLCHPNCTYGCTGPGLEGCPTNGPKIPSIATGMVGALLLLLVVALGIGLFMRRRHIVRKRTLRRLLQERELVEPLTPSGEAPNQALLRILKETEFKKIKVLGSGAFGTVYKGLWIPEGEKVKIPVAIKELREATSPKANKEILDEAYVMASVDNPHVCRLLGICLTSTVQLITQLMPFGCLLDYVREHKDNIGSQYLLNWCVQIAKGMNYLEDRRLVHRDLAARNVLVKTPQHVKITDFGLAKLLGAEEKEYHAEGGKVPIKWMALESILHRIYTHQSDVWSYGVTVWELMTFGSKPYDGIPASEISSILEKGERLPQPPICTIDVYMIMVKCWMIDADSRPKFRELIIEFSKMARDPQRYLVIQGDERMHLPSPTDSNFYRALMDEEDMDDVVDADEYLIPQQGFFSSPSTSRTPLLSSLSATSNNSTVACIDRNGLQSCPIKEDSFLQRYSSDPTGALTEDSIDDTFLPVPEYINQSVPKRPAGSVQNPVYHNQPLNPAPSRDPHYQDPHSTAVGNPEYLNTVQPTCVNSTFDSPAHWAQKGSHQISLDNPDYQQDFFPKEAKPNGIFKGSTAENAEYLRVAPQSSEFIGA

[8] = target: Follistatin-related protein 3 (Homo sapiens) (UniProt O95633); assay: compounds binding follistatin-related protein 3 – biochemical, small-molecule microarray, 635 nm fluorescence, primary screen (AID 1105); conditions: FSTL3 binding, higher = more signal;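 also: score merges emission near 667 nm and signal to noise per printed spot across three slides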
Sequence of Follistatin-related protein 3 (Homo sapiens) (O95633 whole entry, looked up): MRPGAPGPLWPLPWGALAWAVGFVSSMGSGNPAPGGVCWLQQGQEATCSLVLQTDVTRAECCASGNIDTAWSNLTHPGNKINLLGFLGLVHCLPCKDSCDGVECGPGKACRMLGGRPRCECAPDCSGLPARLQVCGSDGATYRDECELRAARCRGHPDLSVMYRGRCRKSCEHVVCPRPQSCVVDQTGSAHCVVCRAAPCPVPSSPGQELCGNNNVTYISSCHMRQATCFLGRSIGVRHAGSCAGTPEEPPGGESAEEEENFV

[9] = target: Dickkopf-related protein 1 (Homo sapiens) (UniProt O94907); assay: small molecules binding DKK1 protein – biochemical, small-molecule microarray, 635 nm fluorescence scan, primary screen (AID 1106); conditions: higher = more signal;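 also: score merges emission near 667 nm with signal to noise over three replicate slides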
Sequence of Dickkopf-related protein 1 (Homo sapiens) (O94907 whole entry, looked up): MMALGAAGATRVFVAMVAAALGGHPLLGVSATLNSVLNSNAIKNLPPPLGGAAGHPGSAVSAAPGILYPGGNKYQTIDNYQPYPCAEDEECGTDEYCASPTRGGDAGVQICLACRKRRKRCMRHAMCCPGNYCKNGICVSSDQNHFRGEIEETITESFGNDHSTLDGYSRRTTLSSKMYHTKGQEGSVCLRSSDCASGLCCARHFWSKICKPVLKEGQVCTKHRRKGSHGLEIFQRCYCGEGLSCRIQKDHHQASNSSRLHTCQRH

[10] = test system: Inhibin beta A chain (activin A); assay: small molecules binding activin A – biochemical, small-molecule microarray, 635 nm fluorescence scan, primary screen (AID 1107); conditions: INHBA, higher = more signal;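 also: mouse activin A protein probed at 4.33 µg/mL on printed slides; score merges bound-protein fluorescence near 667 nm with spot signal-to-noise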

Row | SMILES | composite z-score [1] | composite z-score [2] | composite z-score [3] | z-score [4] | composite z-score [5] | composite z-score [6] | composite z-score [7] | composite z-score [8] | composite z-score [9] | composite z-score [10]
1 | COc1ccc(-c2cnnc(CCCn3ccnc3-c3ccccc3)n2)cc1 | 0.442 | 0.0096 | -0.592 | -1.04 (inactive) | 0.7 | 0.7 | 0.929 | 1.37 | 1.02 | 0.327
2 | CC(CCN1CCCCc2nc(C)c(C)cc21)=NO[C@@H](C)c1cc(-c2c(C)cc(C)cc2C)no1 | 1.41 | -0.422 | 0.27 | 0.673 (inactive) | -0.488 | -1.05 | -1.51 | -1.35 | -0.0396 | 0.823
3 | CC#CCOCCC=C1c2ccccc2[C@@H](OC)[C@@H]1C | 0.183 | -0.168 | -0.42 | 0.478 (inactive) | 0.593 | -0.406 | 0.0594 | 0.449 | 0.487 | -2.36
4 | CCOC(=O)[C@H](Cc1ccccc1)NC(=O)CCC1CC(OC(=O)NCc2cccc3ccccc23)CC2(CCCC(COC(=O)NCCc3ccccc3OC)O2)O1 (stereo not given in full) | 0.405 | -0.0537 | -0.409 | 0.223 (inactive) | 0.791 | 0.583 | 0.454 | 1.07 | 0.331 | -0.251
5 | CCN1C(=O)[C@H]2[C@H]3[C@H](O)[C@H](O)CC(=NO[C@H](C)c4cn([C@@H]5COC[C@H]5O)nn4)[C@@H]3CC[C@H]2C1=O | -0.428 | -0.19 | -0.593 | 0.299 (inactive) | 0.46 | -0.162 | 0.219 | -0.169 | 0.451 | -0.322
6 | O=C(NN=C1C[C@@H](O)[C@@H](O)[C@@H]2[C@@H]3C(=O)N(Cc4ccccc4)C(=O)[C@@H]3CC[C@H]12)OCc1ccccc1 | -0.944 | -0.427 | -0.47 | -0.865 (inactive) | 0.773 | 0.256 | 0.39 | 0.315 | 0.698 | -0.0371
7 | CC(C)=NO[C@H](C)c1cn([C@@H]2COC[C@H]2O)nn1 | 0.52 | -0.0146 | -0.607 | -0.413 (inactive) | 0.728 | 0.788 | 0.539 | 0.67 | 0.669 | -0.0201
8 | CCO[C@H](c1cc(OC)cc([N+](=O)[O-])c1OC)[C@H](C)[C@@H](OC)[C@H](C)C=CCC(=O)OC | 0.535 | 0.481 | -0.133 | -0.188 (inactive) | 0.278 | 0.188 | 0.835 | 0.723 | -0.359 | -0.334
9 | C[C@@H]1CC[C@H]2C(=O)N3[C@@H](CC[C@@H](C)[C@@H]3c3ccc(Br)cc3)C(=O)N2[C@H]1c1ccc(Br)cc1 | 0.223 | -0.339 | -0.355 | -0.628 (inactive) | 0.592 | -0.0161 | 0.278 | 0.384 | 0.605 | 0.22
10 | CCN1C(=O)[C@H]2[C@H]3[C@H](O)[C@H](O)CC(=NO[C@H](C)c4cn([C@H](CO)Cc5ccccc5)nn4)[C@@H]3CC[C@H]2C1=O | 0.955 | 0.245 | -0.681 | -0.05 (inactive) | 0.869 | 0.978 | 0.587 | 1.05 | 0.553 | -0.802
11 | CCN1C(=O)[C@H]2[C@H]3[C@H](O)[C@H](O)CC(=NO[C@@H](C)c4cc(-c5c(C)cc(C)cc5C)no4)[C@@H]3CC[C@H]2C1=O | 0.808 | 0.101 | -0.239 | -0.111 (inactive) | 0.841 | 1.24 | 0.451 | 1.18 | 0.647 | -0.989
12 | O=C(NN=C1C[C@@H](O)[C@@H](O)[C@@H]2[C@@H]3C(=O)N(c4ccc(F)cc4F)C(=O)[C@@H]3CC[C@H]12)OCc1ccccc1 | 0.705 | 0.052 | 0.793 | 0.267 (inactive) | 0.379 | 0.131 | -0.0295 | 0.385 | -0.118 | 0.0132
13 | CON=C(C)CCN1CCCCc2nc(C)c(C)cc21 | 0.636 | -0.144 | -0.0831 | 0.248 (inactive) | 0.443 | 0.213 | 0.657 | 0.507 | 0.881 | 1.52
14 | CO[C@H]1COC(=O)CCC[C@H](C)[C@H](OC)COC(=O)CC=C[C@@H]1C | 1.49 | -0.427 | -0.931 | -1.39 (inactive) | -0.0317 | 0.0951 | 0.822 | 1.04 | 0.872 | 1.43
15 | C[C@@H](c1ccccc1)N1C(=O)[C@H]2[C@H]3[C@H](O)[C@H](O)CC(=NNC(=O)OCc4ccccc4)[C@@H]3CC[C@H]2C1=O | 0.404 | -0.657 | -1.57 | 0.574 (inactive) | -0.0948 | 1.25 | 0.845 | 1.5 | 1.94 | 1.56
16 | CCOC(=O)[C@H](CC(C)C)NC(=O)CCC1CC(OC(=O)NCCc2ccc(F)cc2)CC2(CCCC(COC(=O)NCc3cccc4ccccc34)O2)O1 (stereo not given in full) | 0.66 | -0.0464 | -0.224 | -1.61 (inactive) | 0.176 | 0.121 | 0.55 | 0.135 | 0.678 | -0.583
17 | CO[C@@H]1COC(=O)CC=C[C@H](C)[C@H](OC)COC(=O)[C@@H]2CCCN2C(=O)CC=C[C@H]1C | 0.811 | -0.48 | -1.38 | -0.127 (inactive) | 0.487 | 0.562 | 1.15 | 1.25 | 1.52 | 1.14
18 | CCOC(=O)[C@H](Cc1ccccc1)NC(=O)CCC1CC(OC(=O)NCCc2ccc(F)cc2)CC2(CCCC(COC(=O)NCc3cccc(C(F)(F)F)c3)O2)O1 (stereo not given in full) | 0.863 | -0.139 | -0.311 | -0.891 (inactive) | 0.904 | 1.06 | 0.818 | 0.786 | 0.484 | -0.335
19 | COc1ccc(O[C@H]2C=C[C@@H](c3ccccc3)O[C@@H]2CO)cc1 | 0.281 | -0.227 | -0.116 | -0.752 (inactive) | 0.194 | 0.207 | 0.731 | 0.318 | 0.485 | 0.622
20 | CC(=O)OC[C@H]1O[C@H](CC=NOCC[C@@H]2C=C[C@H](OC(C)=O)[C@@H](COC(C)=O)O2)C=C[C@@H]1OC(C)=O | 0.892 | 0.771 | -0.752 | 0.525 (inactive) | 1.08 | 0.93 | 0.914 | 0.716 | 0.864 | 0.103
21 | CCN1C(=O)[C@H]2[C@@H]3C(=CC[C@H]2C1=O)C(=O)[C@H]1O[C@H]1[C@H]3O | 0.641 | -0.409 | -0.722 | 17 (active) | 1.06 | 1.11 | 0.827 | 1.28 | 1.17 | 0.065
22 | C[C@@H]1CC[C@H]2C(=O)OC(CN3C(=O)c4ccccc4C3=O)CN2[C@H]1c1ccc(Br)cc1 (stereo not given in full) | 0.532 | -0.117 | -0.0788 | 0.5 (inactive) | 0.398 | -0.0067 | 0.13 | -0.234 | 0.383 | 0.74
23 | CC(=O)OC[C@H]1O[C@@H](ON=C(C)C)[C@H](OC(C)=O)[C@@H](OC(C)=O)[C@@H]1OC(C)=O | -0.745 | -0.191 | 0.46 | 0.851 (inactive) | -0.527 | -1.28 | -0.246 | -1.57 | -1.38 | -2.17
24 | CO[C@@H]1C=CCC(=O)N[C@@H](C)C(=O)OC[C@@H](OC)[C@H](C)C=CCC(=O)OC[C@H]1C | 1.27 | -0.266 | -1.14 | 0.175 (inactive) | 0.656 | 0.808 | 1.07 | 1.53 | 1.35 | 1.77
25 | CCCNC(=O)OC[C@H]1O[C@H](CCON=C[C@@H](C)[C@H](OCc2ccccc2)C(C)C)C=C[C@@H]1Oc1ccc(OC)cc1 | -0.369 | -0.275 | -0.228 | -1.54 (inactive) | -0.302 | -1.32 | 0.332 | -0.245 | 0.159 | 0.33
26 | CCOC(=O)[C@H](Cc1ccccc1)NC(=O)CCC1CC(OC(=O)NCc2ccc3c(c2)OCO3)CC2(CCCC(COC(=O)NCCOC)O2)O1 (stereo not given in full) | 0.857 | -0.219 | -0.49 | -0.991 (inactive) | 1.28 | 1.2 | 0.584 | 1.01 | 0.437 | -0.169
